This note sets out measurements from PubChem BioAssay (NCATS).

Records with an inconclusive call do not appear. Where a call stands in place of a potency, no number is given. Activity calls are given as the source filed them. Calls follow the shape of the dose curve; as a rule, active = well fitted inhibition curve with a large enough effect; inconclusive = small, poorly fitted or top-dose-only effect; inactive = no such curve, though single readings can be large or run the other way.

The nature of the assay: Primary qHTS for small molecule stabilizers of the endoplasmic reticulum resident proteome: Secreted ER Calcium Modulated Protein (SERCaMP) assay (AID 1508630). The following applies: SH-SY5Y GLuc-SERCaMP (Gaussia luciferase released on ER calcium loss) secretion, thapsigargin, luminescence; series mostly up to 38.4 µM. Summed up: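 The SH-SY5Y reporter protocol was run at 3 concentrations up to 38.3 uM (primary) or 11 concentrations (follow-up): 16 h compound, 100 nM thapsigargin for 4 h, then extracellular luciferase luminescence.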
On the technique in general: Quantitative high-throughput screening tests each substance at several concentrations.
Regarding `NCCNCCNCCNCCN`, the activity change, negative = inhibition is -1.31% [at 7.35 µM] (inactive).

For `Cc1ccc2nc(N)[nH]c(=O)c2c1Sc1ccncc1`, the Potency entry is “inactive”.

On to `O=S(=O)(O)c1cc(I)c(O)c2ncccc12`, for which the Potency result is “inactive”.

For the molecule `C/C(=C(\CCOP(=O)(O)O)SC(=O)c1ccccc1)N(C=O)Cc1cnc(C)nc1N`, the activity change, negative = inhibition was -22.1% [at 3.88 µM] (inactive).

For the molecule `Nc1ccc(S(=O)(=O)Nc2nccs2)cc1`, the Potency entry is “inactive”.

Take `CC(=O)O[C@@]12CO[C@@H]1C[C@H](O)[C@@]1(C)C(=O)[C@H](O)C3=C(C)[C@@H](OC(=O)[C@H](O)[C@@H](NC(=O)OC(C)(C)C)c4ccccc4)C[C@@](O)([C@@H](OC(=O)c4ccccc4)[C@H]21)C3(C)C`: the Potency result was “inactive”.

Regarding `O=c1cc[nH]c(=O)[nH]1`, the Potency result was “inactive”.

As to `OCC(CO)N[C@H]1C[C@](O)(CO)[C@@H](O)[C@H](O)[C@H]1O`, the Potency entry is “inactive”.

Consider `NC(=O)NC(=O)Cc1ccccc1`, for which the Potency result is “inactive”.

With `CN(N=O)C(=O)N[C@@H]1[C@@H](O)[C@H](O)[C@@H](CO)O[C@@H]1O`, the Potency result was “inactive”.

On to `Cc1ccc(C(C)C)cc2c(C)ccc1-2`, for which the Potency entry was “inactive”.

Consider `O=c1cc[nH]c(=S)[nH]1`, for which the Potency result is “inactive”.

Take `c1ccc2c(CC3=NCCN3)cccc2c1`: the Potency entry was “inactive”.

On to `CC1(C)[C@@H]2CC[C@@]1(C)C(=O)C2`, for which the Potency result is “inactive”.
